Source: PubChem
S1P2 antag = antagonists of human S1P2 receptor; O95136; actives 0.21% (n = 97,000); cell-based S1P2 antagonist assay, inhibition at 5 uM; inhibition, % at 5 µM; in the data active means inhibition above about 45%;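 further: CRE beta-lactamase reporter cells expressing human S1P2 stimulated with S1P; 0% = agonist at EC80 alone and 100% = agonist plus reference antagonist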
GALR2 blocker = blocks the human galanin receptor 2; O43603; GALR2-expressing cells, antagonist mode; inhibition, % at 4 µM; actives 0.39% (n = 140,000); AID 828;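 further: cells stimulated with galanin 1-16 at roughly its EC80; 0% = agonist challenge control and 100% = basal control without agonist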
Target sequence (O43603 whole entry, looked up): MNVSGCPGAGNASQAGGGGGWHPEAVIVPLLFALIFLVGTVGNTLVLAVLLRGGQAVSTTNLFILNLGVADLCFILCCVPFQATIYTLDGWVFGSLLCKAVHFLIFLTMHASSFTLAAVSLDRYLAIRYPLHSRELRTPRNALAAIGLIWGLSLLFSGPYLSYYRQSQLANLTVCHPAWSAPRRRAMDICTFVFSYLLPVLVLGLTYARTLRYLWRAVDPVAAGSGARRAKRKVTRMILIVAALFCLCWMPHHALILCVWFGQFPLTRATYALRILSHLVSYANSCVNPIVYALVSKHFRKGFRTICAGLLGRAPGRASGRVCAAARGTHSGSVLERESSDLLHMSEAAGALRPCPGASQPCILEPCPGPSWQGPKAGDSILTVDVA
S1P2 ag = agonists of human S1P2 receptor | O95136 | S1P2-expressing cell line, agonist reporter read-out | activation, % at 4.5 µM | actives 0.46% (n = 97,000) | AID 729; in the data active means activation above about 16%;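 further: 0% = vehicle low control and 100% = maximal reference agonist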
GALR2 ag = GALR2 (human) receptor agonism | O43603 | GALR2-expressing cells, agonist activation read-out | activation, % (no concentration beside the values) | actives 0.48% (n = 140,000) | AID 803; in the data active means activation above about 5%, passing the limit was not always enough;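 further: 0% = vehicle buffer wells and 100% = reference agonist at full effect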
GALR2 ant conf = GALR2 (human) antagonism confirmed; shares compounds with GALR2 blocker; GALR2-expressing cells, antagonist mode, inhibition; inhibition, % at 4 µM; actives 60% (n = 480); AID 866;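 further: cells stimulated with galanin at about its EC80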
BLA inhib ctr = beta-lactamase inhibition, GALR2 counterscreen; shares compounds with GALR2 blocker; inhibition, % at 4.2 µM; actives 36% (n = 480); CHO NFAT-BLA reporter, beta-lactamase FRET, thapsigargin-stimulated;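 active means inhibition above the mean inhibition across tested compounds plus 3 SD, cut at about 27% in these data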;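 further: 0% = 500 nM thapsigargin stimulated wells and 100% = unstimulated BSA only wells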
Starred values were filed as active, the others as inactive; / = not tested or not shown. Compounds with a hit are over-represented: about 1.2% of the library has one in this group of screens. Unless noted, no stated cut-off is given here; in the data, active means inhibition above about 27%; inactive means the rest.

SMILES	S1P2 antag	GALR2 blocker	S1P2 ag	GALR2 ag	GALR2 ant conf	BLA inhib ctr
CCN1/C(=C/c2ccc3cc(C)ccc3[n+]2CC)Sc2ccccc21	/	46*	/	0	48*	49*
NC(=O)c1ccccc1NC(=O)Nc1cccc(Cl)c1Cl	/	53*	/	-2	69*	33*
N#CC(C#N)=C1C=CC=CN1/C(=C\c1ccco1)C(=O)c1ccccc1	/	55*	/	0	79*	83*
O=C(CNc1ccc(Br)cc1)NNC1=NCCC1	/	2	/	-3	/	/
O=C(COC(=O)c1ccccc1C(=O)c1ccc(Cl)c([N+](=O)[O-])c1)NC1CCCCCC1	59*	31*	3	-2	64*	52*
O=C(Nc1nc(-c2ccccc2)ns1)c1cccs1	-5	36*	-3	-1	5	-5
CS(=O)(=O)c1nc(-c2ccco2)cc(C(F)(F)F)n1	24	27*	-8	3	53*	44*
O=C(Cn1cnc2c(nnn2Cc2ccc(Cl)cc2)c1=O)NCc1ccco1	-25	-7	-1	0	/	/
N=c1c(C(=O)NCc2ccc(F)cc2)cc2c(=O)n3ccccc3nc2n1CC1CCCO1 (centres undefined)	-43	-26	31*	14*	/	/
Cc1ccc(NS(=O)(=O)c2ccc(NC(=O)c3cccc(NC(=O)C(C)C)c3)cc2)cc1	-5	0	-7	-1	/	/
CC(=O)C1=C(c2ccc(Br)cc2)C(=O)c2ccccc2C1=O	/	35*	/	-2	26	16
COc1ccc(CCN2C(=O)CS/C2=N\NC(=O)c2ccc(C(C)(C)C)cc2)cc1OC	/	8	/	-1	/	/
COc1ccc(OC)c(NC(=O)CSc2ncnc3c2cnn3-c2ccccc2Cl)c1	81*	31*	-3	-1	49*	18
COc1ccc2[nH]c3c(NCc4ccco4)ncnc3c2c1	-4	28*	-10	-2	23	8
COc1ccc(C)cc1S(=O)(=O)N1CCC(C(=O)NCCc2ccccc2)CC1	/	-4	/	-1	/	/
O=C1C=CC(=O)C(C2=C3C(=O)N(CCc4ccccc4)CC(=O)N3CCC2)=C1	/	39*	/	0	60*	81*
CCn1cc(C(=O)NCC(=O)OC)c2cc(OC)c(OC)cc2c1=O	-16	-3	5	0	/	/
N#CC(C#N)=C1C=CC=CN1/C(=C\c1ccco1)C(=O)c1ccc(Br)cc1	/	65*	/	0	68*	68*
COc1ccc(/C=N/NC(=O)C(N)=O)c(OC)c1OC	/	27*	/	-2	9	13
COc1ccc(C(=O)/C(=C\c2ccco2)N2C=CC=CC2=C(C#N)C#N)cc1	40	42*	2	-1	52*	49*
O=C(N/N=C/C(Br)=C/c1ccccc1)c1n[nH]c2c1CCC2	15	37*	0	0	33*	60*
O=C(OCn1ncc(Cl)c(Cl)c1=O)c1ccc(C(F)(F)F)cc1	24	34*	-10	-4	43*	12
COc1cc2c(cc1OC)C1=C(C#N)COCN1CC2	-45	-7	16	-3	/	/
CCN(CC)c1ccc(NC(=O)c2ccccc2)cc1S(=O)(=O)Nc1ccccc1OC	/	6	/	-2	/	/
CCc1nc2ccccc2c(C(=O)OCC(=O)Nc2ccc(S(=O)(=O)N3CCOCC3)cc2)c1C	/	3	/	1	/	/
SMILES	S1P2 antag	GALR2 blocker	S1P2 ag	GALR2 ag	GALR2 ant conf	BLA inhib ctr
O=C(N/N=C1\CCCc2ccccc21)c1ccc([N+](=O)[O-])cc1Cl	19	8	0	-1	/	/
COc1cc(/C=C(/C(=O)c2cccs2)c2nc3ccccc3[nH]2)cc(OC)c1O	44	32*	-9	-3	31*	34*
O=C1Nc2ccccc2/C1=N\c1sc2c(c1C(=O)Nc1ccccc1)CCCC2	-2	29*	-8	-4	5	-5
O=C(c1ccccc1)c1ccc2nc(-c3ccc(NC(=O)c4ccccc4F)cc3)[nH]c2c1	31	39*	-8	4	31*	10
CCCCc1ccc(/C=C2\C(=O)c3ccccc3C(O)=C2C(=O)OCC)cc1	5	3	-9	-3	/	/
COc1ccc(CNC(=O)Cc2nn(C)c(=O)c3ccccc23)cc1	21	36*	-2	-1	23	5
COCCNc1nc2sc3c(c2c(=O)n1Cc1ccco1)CCCCC3	/	5	/	-1	/	/
CN(C)c1ccc(-c2nn3c(-c4ccccc4Cl)nnc3s2)cc1	-30	-11	-4	5	/	/
Cc1ccc(C(=O)OCn2ncc(Cl)c(Cl)c2=O)cc1	80*	85*	-5	-2	94*	71*
COc1ccc(/C=C(/C(=O)c2cccs2)N2C=CC=CC2=C(C#N)C#N)cc1	/	38*	/	3	66*	55*
O=c1oc2c(CN3CCOCC3)c(O)ccc2c2ccccc12	-7	0	-6	-1	/	/
Cc1ccc(Nc2nc(-c3c(C)nc4ccccn34)cs2)cc1	23	34*	-4	-2	40*	59*
COc1cccc(N2CCN(c3ncnc4c3[nH]c3ccc(F)cc34)CC2C)c1 (centres undefined)	105*	51*	-4	-2	72*	58*
COc1ccc(C(NC(=O)/C=C/c2ccco2)c2ccc(OC)cc2)cc1	/	15	/	-1	/	/
C=C(C)Cn1c(SCC#N)nc2ccccc2c1=O	-19	-7	0	-3	/	/
Cc1cc2ncn(/N=C/c3ccc([N+](=O)[O-])o3)c2cc1C	10	11	-7	-2	/	/
Cc1ccnc(NC(=O)c2sc3ccccc3c2Cl)c1	/	4	/	-2	/	/
Cc1cc(Nc2cccc(Cl)c2)nc(NCc2ccccc2)n1	/	31*	/	0	51*	25
O=C(CSc1nc2ccccc2o1)N1CCN(S(=O)(=O)c2ccc3ccccc3c2)CC1	/	-4	/	0	/	/
C=CCSc1nncn1/N=C/c1ccc(OC)cc1	11	-2	-9	-1	/	/
CSc1ncccc1C(=O)Nc1nc2c(C)cccc2s1	/	29*	/	-2	28*	13
O=C(Nc1ccc(S(=O)(=O)Nc2ncccn2)cc1)c1ccc(Br)s1	2	-4	-8	-3	/	/
CCCOc1ccc(CN(CCC#N)C(=S)NC(=O)c2ccccc2)cc1	/	6	/	0	/	/
Cc1nc2ccc(NS(=O)(=O)c3ccc4c(c3)OCCO4)cc2s1	22	34*	-3	-2	26	13
O=C1c2ccccc2-c2c1cccc2C(=O)N1CCOCC1	-19	-9	1	-2	/	/
SMILES	S1P2 antag	GALR2 blocker	S1P2 ag	GALR2 ag	GALR2 ant conf	BLA inhib ctr
Cn1ncc(Br)c1C(=O)NC12CC3CC(CC(C3)C1)C2	/	6	/	-1	/	/
Cc1[nH]c(=O)[nH]c(=O)c1NS(=O)(=O)c1ccc2c(c1)CCCC2	-3	-13	-4	-1	/	/
Cc1ccc(C2CC(c3cccs3)=NN2C(=O)CSc2nc3ccccc3o2)cc1 (centres undefined)	/	11	/	-1	/	/
CCOC(=O)C1=C(C)Nc2nc(=S)[nH]n2C1c1ccc(Cl)cc1 (centres undefined)	3	-4	-5	-1	/	/
O=C(Nc1ccc([N+](=O)[O-])cc1)Nc1nc(-c2ccc(Cl)s2)cs1	/	32*	/	1	38*	20
CCN(CC)c1ccc2cc(-c3nc(-c4ccc(OC)cc4)cs3)c(=O)oc2c1	/	78*	/	-4	75*	85*
